Screens: PubChem BioAssay, National Center for Advancing Translational Sciences (NCATS)
HP1b binding inh – HTS for Inhibitors of HP1-beta Chromodomain Interactions with Methylated Histone Tails; AlphaScreen HP1-beta / biotin-H3K9me3 peptide binding; Chromobox protein homolog 1 (Homo sapiens), P83916; 390,000 compounds, 0.56% hits; AID 540317, 2011; Potency, µM (highest dose often 114 µM), actives largely listed as inhibitors; note: nearly all actives have a fitted effect of over 70% in size
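Compound inhibition of the preformed complex between 50 nM HP1-beta and 50 nM biotinylated H3K9me3 peptide was read by AlphaScreen. Buffer was PBS pH 7.4 with 0.01% Tween-20. Incubations ran 30 min at room temperature, with 10 ug/mL donor/acceptor beads.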
BAZ2B block – qHTS Assay for Inhibitors of BAZ2B; AlphaScreen BAZ2B-H3K14Ac peptide displacement; AID 504333, 2011; Potency, µM (top dose mostly 114 µM), hits mostly inhibitors; 360,000 compounds, 4.4% hits; note: nearly all actives have a fitted effect of over 60% in size
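BAZ2B (50 nM) with biotin-H3(5-23)K14Ac peptide (50 nM) in PBS pH 7.4, 0.01% Tween-20, preformed 30 min, then compound 30 min at room temperature; top concentration 110uM. AlphaScreen streptavidin donor/nickel chelate acceptor beads (10 ug/mL final), 20 min dark, signal read.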
JMJD2A Tudor – qHTS Assay for Inhibitors of JMJD2A-Tudor Domain; Lysine-specific demethylase 4A (Homo sapiens), O75164; AlphaScreen JMJD2A-Tudor / H3K4me3 peptide binding; Potency, µM (doses to about 114 µM), hits mostly inhibitors; 390,000 compounds, 4.4% hits; AID 504339, 2011; note: nearly all actives have a fitted effect of over 50% in size
G9a block – qHTS Assay for Inhibitors of Histone Lysine Methyltransferase G9a. Potency, µM (top dose mostly 102 µM), actives largely listed as inhibitors. G9a H3K9 monomethylation, AlphaScreen, 2 h. 350,000 compounds, 8.8% hits. Histone-lysine N-methyltransferase EHMT2 (Homo sapiens), Q96KQ7; note: nearly all actives have a fitted effect of over 75% in size
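Step 1: enzyme (final 20 nM) with compound, 15 min RT. Step 2: substrate peptide 500 nM and SAM 20 uM, 2 h RT. Step 3: anti-H3K9me1 antibody and AlphaScreen beads, 10 min, then plate read.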
L3MBTL1 inh – qHTS Assay for the Inhibitors of L3MBTL1 | AID 485360, 2010 | AlphaScreen L3MBTL1–H3K9me1 peptide binding | Potency, µM (titrated, usually from 57.1 µM), most hits filed as inhibitors | 230,000 compounds, 0.66% hits; note: nearly all actives have a fitted effect of over 60% in size
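L3MBTL1 (50 nM) pre-complexed 30 min with biotinylated H3(1-15)K9me1 peptide (75 nM), then compounds added for 30 min at room temperature; AlphaScreen streptavidin donor/nickel chelate acceptor beads (10 ug/mL final) read after 30 min dark incubation.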
Hits are given with their value; 0 = inactive; ? = inconclusive; - = no result shown; ! = not active in a repeat; [ ] = dose if it differs, or a comment. Compounds with a hit are over-represented: about 11% of the library has one in this group of screens. Calls come from the whole dose curve; as a rule, active = well fitted inhibition curve with a large enough effect; inconclusive = small, poorly fitted or top-dose-only effect; inactive = no such curve, though single readings can be large or run the other way.

SMILES | HP1b binding inh | BAZ2B block | JMJD2A Tudor | G9a block | L3MBTL1 inh
Cn1c(NC(=O)c2ccccc2F)cc(=O)n(C)c1=O | 0 | 0 | 0 | 56.2µM | -
Cc1ccccc1NC(=O)Cn1nc(-c2ccc(F)cc2)c2cnc3ccccc3c21 | 0 | 0 | 0 | 0 | -
CCc1nnc(NC(=O)CSc2nc3[nH]c(=O)cc(O)c3s2)s1 | 0 | 0 | ? | ? | 0
CCCN1CCCc2cc(CN(CCCN3CCOCC3)C(=O)Nc3ccc(Cl)c(Cl)c3)ccc21 | ? | 11µM | 13µM | 11µM | -
CN(CC(=O)Nc1ccc(Cl)c(Cl)c1)C1CCCCC1 | ? | 0 | 22.4µM | 22.4µM | 0
CCOC(=O)c1cnc(-c2ccccc2)nc1Oc1ccc(Cl)cc1 | 0 | 0 | 0 | 0 | 0
COc1cc(/C=C(\C#N)c2nc(-c3cc4ccccc4oc3=O)cs2)ccc1O | 0 | 0 | 0 | ? | 0
COc1ccc(N2CC(C(=O)Nc3nc4ccc(S(C)(=O)=O)cc4s3)CC2=O)cc1 (stereo not given) | 0 | ? | 0 | 28.2µM | -
CCc1ccc(NC(=O)CSC2=Nc3ccccc3C3=NC(CCC(=O)NCc4cccs4)C(=O)N23)cc1 (stereo not given) | 0 | 0 | 0 | 0 | -
COc1cc(=O)n(C)c2c(OC[C@@H](O)C(C)(C)O)cccc12 | - | - | - | 0[21.5 µM] | -
Cc1cc(C)c(Cn2c(=O)n(CCCC(=O)NCc3ccc4c(c3)OCO4)c(=O)c3sccc32)c(C)c1 | 0 | 0 | 0 | 0 | -
O=C(Nc1ccc(C(=O)N2CCN(c3cccc(Cl)c3)CC2)cc1)c1nsc2ccccc12 | 0 | 0 | 0 | 0 | -
Cc1[nH][nH]c(=O)c1C(c1c(C)[nH][nH]c1=O)c1cn(Cc2ccc(F)cc2)c2ccccc12 | ? | 45µM | 50µM | 8.9µM | ?
O=C(Nc1nnc(C2CC2)s1)C1COc2ccccc2O1 (stereo not given) | 0 | 0 | 0 | 0 | -
CCOc1ccc(NC(=O)C2CCCN(S(=O)(=O)c3cccc4nonc34)C2)cc1 (stereo not given) | 0 | 0 | 0 | 0 | -
COc1ccccc1NC(=O)Cn1c(=O)n(Cc2cccs2)c(=O)c2cccnc21 | 0 | 0 | 0 | 0 | -
Cc1ccccc1OCCC(=O)OCC(=O)N(C)c1c(N)n(Cc2ccccc2)c(=O)[nH]c1=O | 0 | 0 | 0 | 45µM | -
CCOC(=O)C(C)Sc1nnc2ccc3ccccc3n12 (stereo not given) | 0 | 0 | 0 | 0 | -
O=C(C[n+]1cc(Br)cc2ccccc21)c1ccc(Br)cc1 | 0 | 0 | ? | 28µM | 0
CCCCn1c(N)c(N(CCOC)C(=O)c2cc(-c3ccc(OC)c(OC)c3)nc3ccccc23)c(=O)[nH]c1=O | 0 | 0 | 0 | 11µM | 0
CC(C)(C)NC(=O)CN1C(=O)/C(=C/c2ccccc2)SC1=S | 0 | 0 | 0 | 0[12.7 µM] | ?
O=C(CSc1ccc(-c2cccs2)nn1)Nc1cccc(F)c1 | 0 | 0 | 0 | 17.8µM | -
Cc1cc(C)cc(NC(=O)C(=O)NCC(c2cccnc2)N2CCN(c3ccccc3)CC2)c1 (stereo not given) | 0 | 0 | 0 | 0 | -
CCC(CC)C(=O)Nc1nnc(S(=O)(=O)N2c3ccccc3CC2C)s1 (stereo not given) | 0 | 25µM! | 50µM! | 0 | 0
Cc1ccccc1CNC(=O)C(=O)NCC(c1ccco1)S(=O)(=O)c1ccc(F)cc1 (stereo not given) | 0 | 0 | 0 | 0 | -
SMILES | HP1b binding inh | BAZ2B block | JMJD2A Tudor | G9a block | L3MBTL1 inh
COc1cccc(=O)c2c(C)n(C)c(C)c12 | 0 | ? | ? | 16µM | ?
Cc1nc2ccc(NS(=O)(=O)c3c(C)c(C)cc(C)c3C)cc2s1 | 0 | ? | 0[11.4 µM] | 14µM | -
CCOC(=O)CSc1nc(N)c2c3c(sc2n1)CCCC3 | 0 | 0 | 0 | 71µM | -
O=C(NC1CCN(C(=S)NCCc2ccccc2)CC1)C1CC1 | 0 | ? | 0 | 10µM | 0
COC(=O)c1ccc(NC(=O)Cn2ccn3nc(-c4ccc(OC)cc4)cc3c2=O)cc1 | 0 | 0 | 0 | 0[12.7 µM] | -
CCOc1ccc(Nc2sc(C(=O)c3ccc4c(c3)OCO4)c(N)c2S(=O)(=O)c2ccc(C)cc2)cc1 | 0 | 0 | 0 | 0 | -
CN(C)c1ccc(/C=C/c2cccc[n+]2[O-])cc1 | 0 | 0 | 0 | 50µM | 0
CCN1C(=O)/C(=C2/C=CC=CN2C)OC1=S | 0 | 0 | 0 | 45µM | 0
Cc1nc(-c2ccc(C)c(S(=O)(=O)N3CCC(C(=O)NCc4ccc(F)cc4)CC3)c2)no1 | 0 | 0 | 0 | 0 | -
CN(O)/C=N/C(=S)Nc1ccc(Cl)cc1Cl | 0 | ? | 0 | 3.5µM | 0
O=C(COc1ccc2ccc(=O)oc2c1)Nc1cccc(S(=O)(=O)N2CCCCC2)c1 | 0 | 0 | 0 | 0[2.33 µM] | 0
Cc1cc(C)n2nc(SCC(=O)NC3CCCCC3)nc2n1 | 0 | 0 | 0 | 45µM | -
O=C(O)c1ncn(Cc2ccccc2)c1C(=O)O | 0 | 32µM | 6.3µM | 10µM | 0
O=c1cc(CN2CCN(Cc3ccccc3)CC2)c2ccc(O)c(O)c2o1 | 0 | 39.8µM | ? | 35.5µM | -
O=C(Cc1c(F)cccc1Cl)NCC(=O)OCc1ccccc1 | 0 | 0 | 0 | 0 | 0
Cc1cccc(N2CCN(C(=O)C3CCCN(S(=O)(=O)c4ccc(Br)s4)C3)CC2)c1C (stereo not given) | 0 | 0 | 0 | ? | -
CCOC(=O)/C(N=Nc1ccc(C(=O)O)cc1[N+](=O)[O-])=C(\C)O | 0 | - | 0 | ? | 0
CC(C)c1ccc(OCc2ccc(C(=O)N(C)C)o2)cc1 | 0 | ? | 0 | 0 | -
O=C(CNC(=O)C1CCCCC1)OCC(=O)c1ccc([N+](=O)[O-])cc1 | 0 | - | 0 | - | -
CN1c2ccsc2C(O)=C(C(=S)Nc2ccccc2)S1(=O)=O | 0 | ? | ? | ? | -
C=CCc1ccc(OCc2ccc(C(=O)Nc3ccc(NC(C)=O)cc3)o2)c(OC)c1 | 0 | 0 | 0 | 0 | -
CN(C)c1ccc(/C=C/c2ccncc2)cc1 | 0 | ? | 0 | ? | 0[11.4 µM]
CSCC[C@H](NC(=O)c1ccc(Cl)c(S(=O)(=O)N2CCCC2)c1)c1nc2ccccc2[nH]1 | 0 | ? | 0 | 35µM | 0
COC(=O)c1nn(-c2ccc(OC)cc2)c(=O)cc1NN | 0 | 0 | 0 | 45µM | ?
Cc1cccc(Oc2ccc(NC(=O)c3ccccc3C(=O)O)cc2)c1 | 0 | 0 | 0[11.4 µM] | - | -
SMILES | HP1b binding inh | BAZ2B block | JMJD2A Tudor | G9a block | L3MBTL1 inh
O=C(O)c1cccnc1Nc1cccc(C(F)(F)F)c1 | 0 | 79.4µM | 0 | 0 | 0
O=C(NCC(c1ccco1)N1CCc2ccccc21)c1c(F)cccc1F (stereo not given) | 0 | ? | 0 | 0[2.33 µM] | 0
CC(C)c1ccc(-c2noc(SCC(=O)N3CCCCC3)n2)cc1 | 0 | 0 | 0 | 0 | -
Cc1ccccc1-c1nnc(CN2CCN(c3ccccn3)CC2)o1 | 0 | 0 | 0 | 0 | -
Cc1ccc(-n2nc(C(=O)N(C)Cc3ccccc3)c3c4ccccc4n(C)c3c2=O)cc1 | 0 | 0 | 0 | 0 | -
COc1ccc(N=Cc2sc3ccccc3c2Cl)cc1 | 0 | 0 | 0 | 0 | 0
